Assay outcomes from PubChem.
A selection: hits, their analogues and other compounds. The true share with any hit is near 2.6%.
eIF4E 4G PPI – eIF4E/eIF4G interaction inhibition in translation initiation | TR-FRET eIF4E-eIF4GI(517-606) binding, 2 h | actives 0.37% (n = 220,000) | inhibition, % at 21.7 µM;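 active = inhibition above about 30%, limit read from the data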;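 also: 0% = full FRET control wells and 100% = background wells lacking eIF4GI fragment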
Mcl1 Noxa PPI – disrupts binding of human Mcl-1 to Noxa peptide; TR-FRET Mcl-1/Noxa peptide binding, 2 h; inhibition, % at 21.7 µM; actives 1.5% (n = 220,000); AID 1022;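 active = compounds that cut the protein-peptide binding signal by more than 50% relative to plate controls in a single-dose test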;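 also: His-tagged Mcl-1 with rhodamine Noxa BH3 peptide and terbium anti-His antibody; 0% = Mcl-1 plus Noxa peptide wells and 100% = peptide-only wells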
Target sequence (Q07820 whole entry, looked up): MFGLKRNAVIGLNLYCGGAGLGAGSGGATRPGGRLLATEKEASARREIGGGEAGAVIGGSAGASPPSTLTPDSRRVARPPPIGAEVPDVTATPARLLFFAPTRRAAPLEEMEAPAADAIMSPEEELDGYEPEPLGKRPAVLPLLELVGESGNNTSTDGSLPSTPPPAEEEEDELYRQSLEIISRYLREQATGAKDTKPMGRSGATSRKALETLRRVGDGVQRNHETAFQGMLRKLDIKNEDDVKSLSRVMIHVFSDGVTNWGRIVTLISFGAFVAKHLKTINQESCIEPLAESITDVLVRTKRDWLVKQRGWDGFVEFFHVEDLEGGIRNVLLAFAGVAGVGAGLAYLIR
14-3-3 Bad PPI – disrupts binding of bovine 14-3-3 zeta to phospho-Bad peptide. TR-FRET 14-3-3zeta/Dy647-pBad peptide displacement, 1 h. inhibition, % at 21.7 µM. actives 0.71% (n = 220,000);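 active = inhibition above about 70%, limit read from the data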;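 also: 0% = full 14-3-3 plus peptide FRET controls and 100% = background without 14-3-3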
Mcl-1 Bim block – disrupts Bim peptide binding to human Mcl-1; Bead-based flow cytometry, Bim peptide-Mcl-1 binding; Q07820; AID 1009; actives 0.1% (n = 190,000); inhibition, % at 10 µM; in the data active = inhibition above about 40%;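 also: 0% = no compound tracer wells and 100% = peptide blocker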
Mcl1 Bid PPI – Mcl-1/Bid interaction inhibition. TR-FRET Mcl-1/Bid-Dy647 peptide binding, 1536-well. Q07820. AID 1021. inhibition, % at 21.7 µM. actives 0.97% (n = 220,000);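 active = compounds that cut the binding signal by more than half at the single screening dose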;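 also: His-tagged Mcl-1 with europium anti-His antibody binding Bid BH3 peptide; 0% = Mcl-1 plus peptide wells and 100% = peptide-only wells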
MCL1-BIM inh – MCL1-BIM-BH3 interaction inhibition (human); Q07820; GST-MCL1 / FITC-Bim-BH3 fluorescence polarization; inhibition, % at 10.9 µM; actives 0.68% (n = 320,000);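 active = inhibition above the mean inhibition of all tested compounds plus 3 SD, set per campaign, cut at about 40% in these data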;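 also: 0% = DMSO wells and 100% = unlabeled Bim-BH3 peptide control; higher means more loss of mP so more displacement of Bim peptide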
BCLXL inh confirm – counter-screen for MCL1 inhibitors: confirmation of human Bcl-xL inhibitors; actives 54% (n = 1,700); AID 2166; shares compounds with MCL1-BIM inh; GST-Bcl-xL / FITC-Bim BH3 peptide FP binding; inhibition, % at 10.9 µM;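 active = inhibition above a cutoff equal to the mean inhibition of all tested compounds plus 3 SD, cut at about 30% in these data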;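 also: 0% = DMSO wells and 100% = unlabeled Bim BH3 control peptide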
Target sequence (Q07817 whole entry, looked up): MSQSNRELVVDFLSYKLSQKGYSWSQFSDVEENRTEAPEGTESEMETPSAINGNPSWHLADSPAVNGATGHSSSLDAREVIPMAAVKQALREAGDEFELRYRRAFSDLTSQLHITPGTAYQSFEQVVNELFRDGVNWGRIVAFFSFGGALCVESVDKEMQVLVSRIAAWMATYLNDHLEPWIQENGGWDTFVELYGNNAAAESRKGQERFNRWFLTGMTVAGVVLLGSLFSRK
MCL1 BIM confirm – confirmation of human MCL1 and BIM-BH3 interaction inhibitors; shares compounds with MCL1-BIM inh; GST-MCL1 / FITC-Bim-BH3 fluorescence polarization; inhibition, % at 10.9 µM; actives 61% (n = 1,700); AID 2168;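 active = inhibition above the average of all tested compounds plus 3 SD, cut at about 40% in these data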;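 also: 0% = DMSO wells and 100% = unlabeled Bim-BH3 control peptide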
* hit, by the source's call; x = not tested or not shown; + = active, no number.

SMILES	eIF4E 4G PPI	Mcl1 Noxa PPI	14-3-3 Bad PPI	Mcl-1 Bim block	Mcl1 Bid PPI	MCL1-BIM inh	BCLXL inh confirm	MCL1 BIM confirm
CN1CCc2cc3c(c4c2[C@H]1[C@H](O)c1ccccc1-4)OCO3	-1.5	35.0	1.5	3.0	-4.6	124.1*	61.1*	80.3*
COc1ccc(-c2onc3ccc(Br)cc23)cc1	2.7	9.5	-21.3	-1.0	-19.5	131.8*	111.3*	133.9*
CCC(=O)N(C)CCc1cc2c(c(OC)c1/C=N/NC(=O)c1ccc(Br)cc1)OCO2	0.8	21.4	-0.7	-3.0	-1.1	1.4	x	x
CCC(C)NCCOc1ccc(C(C)(C)c2ccccc2)cc1 (configuration not stated)	2.0	32.1	3.9	-3.0	26.0	2.4	x	x
Nc1cc(=O)[nH]c(SCC(=O)N2CCC(Cc3ccccc3)CC2)n1	x	x	x	x	x	-7.5	x	x
Cc1nc2c(c(=O)n1CCC1=CCCCC1)c1nc3ccccc3nc1n2/N=C/c1ccco1	x	94.2*	x	6.0	73.8*	48.9*	31.8*	57.6*
COC(=O)C(C)Oc1ccc(-c2nccc(-c3ccccn3)n2)cc1 (configuration not stated)	x	x	x	x	x	-2.9	x	x
O=C(CNC(=O)Cc1ccccc1)N=Nc1c(O)[nH]c2ccccc12	x	x	x	x	x	-4.5	x	x
Cn1c(=O)c2[nH]c(-c3ccccc3)c(O)c2n(C)c1=O	-0.7	26.6	-4.8	-2.0	-70.5	+	142.1*	159.4*
CCCCn1c(=O)[nH]c2nc3cc(NC(C)=O)ccc3nc2c1=O	7.8	-0.5	10.8	x	-9.7	58.5*	75.3*	94.8*
O=[N+]([O-])c1cccc(C(=S)N2CCN(c3ccc(F)cc3)CC2)c1	-5.4	26.1	-5.3	-5.0	-14.4	50.6*	21.6	13.6
CCOC(=O)c1ccc(NC(=O)CSc2nc(C)cc(=O)[nH]2)cc1	18.5	85.2*	-3.9	-1.0	-3.8	40.9*	22.6	50.7*
COCCNC(=O)CN1C(=O)/C(=C/c2ccccc2)Oc2ccc(C(C)(C)C)cc21	x	x	x	x	x	0.6	x	x
CC1(C)Cc2c(c(-c3ccccc3)[nH]c(=O)c2C#N)CS1	4.2	9.3	0.4	0.0	-11.8	9.7	x	x
CC1(C)CC(=O)C2=C(C1)OC(N)=C(C#N)C2c1cc2c(cc1[N+](=O)[O-])OCO2 (configuration not stated)	1.5	24.7	-17.4	-6.0	-48.5	+	107.5*	131.7*
COc1ccc(-c2cc(=O)oc3c(O)c(O)ccc23)cc1	x	x	x	x	x	68.4*	72.5*	93.5*
CNc1ccccc(C(=O)/C=C/c2ccccc2OC)c1=O	9.6	63.5*	3.9	3.0	-99.4	41.1*	29.1	61.9*
Oc1[nH]c2ccccc2c1N=Nc1ccc(F)cc1	1.7	16.6	-8.8	0.0	-14.6	-190.8	x	x
O=c1[nH]c(/C=C/c2ccccn2)nc2ccccc12	x	x	x	x	x	2.2	x	x
CCOC(=O)c1c2c3c(cccc3n(C)c1=O)C(=O)c1ccccc1-2	x	x	x	x	x	53.8*	75.7*	89.8*
COC(=O)C1=CN(CC2CCCO2)C=C(C(=O)OC)C1c1cccc(O)c1 (configuration not stated)	-2.7	9.6	-8.7	-2.0	-39.3	1.1	x	x
C=C(C)COc1ccc(-c2n[nH]c(C)c2-c2ccc(OC)c(OC)c2)c(O)c1	-1.8	18.5	5.2	x	31.5	3.7	x	x
O=C(NC1(Cc2ccccc2)CCN(CCCc2ccccc2)C1=O)c1ccccc1 (configuration not stated)	x	x	x	x	x	7.9	x	x
CCOc1ccc(C2OC34CCCCC3C(C#N)(C#N)C2(C#N)C(=N)O4)cc1OC (configuration not stated)	-4.9	11.8	4.4	-1.0	-32.8	167.2*	107.3*	132.7*
CC1(C)Cc2c(C#N)c(N3CCN(C(=O)c4ccco4)CC3)nc(-c3ccco3)c2CS1	2.9	53.4*	-0.9	-1.0	18.1	67.7*	27.3	49.3*
SMILES	eIF4E 4G PPI	Mcl1 Noxa PPI	14-3-3 Bad PPI	Mcl-1 Bim block	Mcl1 Bid PPI	MCL1-BIM inh	BCLXL inh confirm	MCL1 BIM confirm
Cc1ccc(-c2c3c([nH]c(=S)c2C#N)CCCC3)o1	10.9	74.4*	7.1	2.0	-25.6	43.1*	25.4	19.7
CC(C)c1ccc(NC(=O)Cn2ncn3c(cc4ccccc43)c2=O)cc1	x	x	x	x	x	14.8	x	x
Cc1cc2c(cc1C)NC(c1c(C)n(C)n(-c3ccccc3)c1=O)C1=C(CC(C)(C)CC1=O)N2 (configuration not stated)	-8.3	6.8	7.2	0.0	-12.8	135.0*	8.3	8.5
CCN1/C(=C/C=C/c2sc3ccccc3[n+]2CC)Sc2ccccc21	x	x	x	x	x	+	+	+
CCCN(CC(=O)Nc1ccccc1C)C(=O)c1ccc(NC2CC2)c([N+](=O)[O-])c1	x	x	x	x	x	-1.9	x	x
C#CCOCCOCCOCCNc1nc(N2CCN(C(=O)Cn3cc(CCCCN)nn3)CC2)nc(N2CCN(C(=O)[C@H]([C@@H](C)CC)n3cc(CCCN=C(N)N)nn3)CC2)n1	x	x	x	x	x	-2.9	x	x
CC(C)C1OC2(C)OC(=N)C1(C#N)C(C#N)(C#N)C2c1ccccc1 (configuration not stated)	-0.4	17.0	4.1	-7.0	-24.8	102.9*	31.9*	47.5*
CCC(NS(=O)(=O)c1ccc(C)cc1)C(=O)N1CCOCCOCCOCCOCC1 (configuration not stated)	x	x	x	x	x	-12.2	x	x
Cc1cc(C)c(C)c(S(=O)(=O)NCCCn2ccnc2)c1C	x	x	x	x	x	3.8	x	x
O=C(CSc1nc(-c2ccc(F)cc2)cs1)Nc1ccccn1	0.4	8.3	-11.2	-1.0	0.9	64.1*	8.9	6.0
CC1(C)CC(=O)C2=C(C1)Nc1ccccc1NC2c1cc(Cl)ccc1O (configuration not stated)	x	x	x	x	x	-0.4	x	x
O=C(N1CCOCC1)N1CCC(n2nnc3cc(F)ccc32)CC1	0.8	3.9	-15.5	1.0	-9.5	86.8*	53.7*	61.9*
Cc1ccc(NC(=O)CC2SC3=NCCCN3C2=O)c(C)c1 (configuration not stated)	0.0	x	-12.7	-4.0	-11.9	111.5*	50.6*	56.4*
